Compound activity from PubChem BioAssay.
PAD4 inh = inhibitors of human PAD4 | AID 485272 | Q9UM07 | 330,000 compounds, 0.41% hits | recombinant PAD4, RCA probe fluorescence polarization | inhibition, % at 6.36 µM;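 active means percent inhibition above a cutoff equal to the mean of all tested compounds plus 3 SD, cut at about 15% in these data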;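 further: 0% = PAD4 with RCA probe and DMSO and 100% = probe without PAD4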
PME-1 primary = blocks human protein phosphatase methylesterase 1 | Q9Y570 | recombinant PME-1, FP-Rh probe fluorescence polarization | inhibition, % at 5.9 µM | 320,000 compounds, 0.53% hits | AID 2130;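 active means inhibition above the campaign mean of all compounds plus 3 SD, cut at about 26% in these data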;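 further: competitive labeling of PME-1 active site by serine hydrolase directed probe; 0% = PME-1 with DMSO and 100% = wells lacking PME-1 enzyme; inhibitors block probe labeling so polarization falls and inhibition rises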
Target sequence (Q9Y570 whole entry, looked up): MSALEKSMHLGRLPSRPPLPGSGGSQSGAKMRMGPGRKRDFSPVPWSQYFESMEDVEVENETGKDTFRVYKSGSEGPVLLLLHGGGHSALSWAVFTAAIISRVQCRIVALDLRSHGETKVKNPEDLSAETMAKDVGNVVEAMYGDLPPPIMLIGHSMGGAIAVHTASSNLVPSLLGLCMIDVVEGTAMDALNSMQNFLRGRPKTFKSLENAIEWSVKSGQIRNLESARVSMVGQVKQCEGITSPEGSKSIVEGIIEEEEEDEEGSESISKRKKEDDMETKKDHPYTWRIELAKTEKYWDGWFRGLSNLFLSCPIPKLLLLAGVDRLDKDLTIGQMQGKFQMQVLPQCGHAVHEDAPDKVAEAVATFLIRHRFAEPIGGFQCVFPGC
GSTO1 inh = counter-screen for RBBP9 inhibitors: inhibitors of human GSTO1; recombinant GSTO1, activity-based probe fluorescence polarization; inhibition, % at 5.96 µM; 300,000 compounds, 1.1% hits; AID 1974;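 active means inhibition above the campaign mean inhibition plus 3 SD, cut at about 35% in these data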;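 further: 0% = GSTO1-1 with DMSO and 100% = wells lacking GSTO1-1 enzyme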
Fam108B counter = Fam108B inhibition, counter-screen for RBBP9 inhibitors. recombinant Fam108B, FP-Rh probe fluorescence polarization. inhibition, % at 9.51 µM. 300,000 compounds, 0.33% hits. AID 1947;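 active means inhibition above the screen mean inhibition plus 3 SD, computed separately per campaign, cut at about 18% in these data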;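 further: inhibitors lower polarization as less probe binds the enzyme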
LYPLA2 counter = LYPLA2 (human) inhibition in PME1 counter-screen. O95372. inhibition, % at 5.9 µM. recombinant LYPLA2, FP-Rh probe fluorescence polarization. 320,000 compounds, 0.38% hits;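 active means inhibition above the screen-wide mean plus 3 SD, limit set per campaign, cut at about 26% in these data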;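 further: 0% = LYPLA2 with DMSO and 100% = wells lacking LYPLA2 enzyme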
Target sequence (O95372 whole entry, looked up): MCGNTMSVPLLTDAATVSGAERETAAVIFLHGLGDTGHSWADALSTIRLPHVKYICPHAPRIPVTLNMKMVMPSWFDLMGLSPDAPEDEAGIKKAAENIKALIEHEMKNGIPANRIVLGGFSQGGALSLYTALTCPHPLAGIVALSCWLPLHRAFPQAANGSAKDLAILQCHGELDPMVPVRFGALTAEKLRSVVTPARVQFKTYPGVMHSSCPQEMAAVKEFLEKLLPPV
LYPLA1 counter = LYPLA1 (human) inhibition in PME1 counter-screen. 320,000 compounds, 0.16% hits. O75608. AID 2174. recombinant LYPLA1, FP-Rh probe fluorescence polarization. inhibition, % at 5.9 µM;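 active means inhibition above the mean of all tested compounds plus 3 SD, set per campaign, cut at about 14% in these data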;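 further: inhibitors block serine hydrolase probe labeling of LYPLA1 so polarization falls; 0% = enzyme with DMSO and 100% = wells lacking LYPLA1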
LYPLA2 confirm = LYPLA2 (human) inhibition, confirmation counter-screen | AID 2232 | shares compounds with LYPLA2 counter | 1,100 compounds, 72% hits | inhibition, % at 5.9 µM | recombinant LYPLA2, FP-Rh probe fluorescence polarization;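 active means mean inhibition across replicates above the hit cutoff set in the primary screen, cut at about 26% in these data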;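 further: blocked labeling of the enzyme by serine hydrolase FP-Rh probe lowers polarization; 0% = enzyme with DMSO and 100% = wells lacking LYPLA2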
LYPLA2 ABPP = inhibitors of human LYPLA2; shares compounds with LYPLA2 counter; rhLYPLA2 in mouse brain proteome, gel ABPP FP-Rh; inhibition, % at 20 µM; 150 compounds, 30% hits;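 active means inhibition of LYPLA2 enzyme probe labeling above about 50%, limit read from the data; inactive means inhibition below that limit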;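 further: loss of FP-Rh probe labeling of the LYPLA2 gel band measured as band density; 0% = DMSO only control band and 100% = blank gel background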
Numbers without * were called inactive; / = not tested or not shown. Hits are enriched below; roughly 1.7% of the tested compounds scored in any of these assays.

SMILES | PAD4 inh | PME-1 primary | GSTO1 inh | Fam108B counter | LYPLA2 counter | LYPLA1 counter | LYPLA2 confirm | others
Cn1c(N)c(C(=O)COC(=O)Cn2cc(C(F)(F)F)ccc2=O)c(=O)n(C)c1=O | 1 | -1 | 3 | 3 | 0 | 3 | /
CCCCCCCOc1ccc(OC(=O)c2cccnc2)cc1 | 0 | 3 | 2 | -4 | 41* | 1 | 48*
COc1cc(/C=N/NC(=O)Cc2ccccc2)ccc1Oc1ccc([N+](=O)[O-])cc1[N+](=O)[O-] | 0 | 6 | -3 | -10 | 40* | -4 | 31*
Cc1ccc(NC(=O)CCC(=O)OCC(=O)c2ccc(Oc3ccc([N+](=O)[O-])cc3)cc2)cc1C | -5 | 4 | -4 | 3 | 36* | 2 | 19
COc1ccc2c(c1)O[C@@H](c1cccc(C(F)(F)F)c1)[C@H](O)C2=O | 5 | -2 | 3 | 3 | 18 | 3 | /
COc1ccccc1C1=NOC(COc2ccc3c(C)cc(=O)oc3c2)C1 (centres undefined) | -1 | 1 | 3 | -7 | 7 | 2 | /
CCC(=O)C1CCCN(C(=O)c2ccc3nc(-c4cccc(OC)c4)oc3c2)C1 (centres undefined) | -2 | 4 | -4 | 0 | 29* | 8 | 40*
Cc1ccc2c(c1)C(=O)C(=O)N2CC(=O)Nc1ccc(N2CCOCC2)cc1 | -4 | 0 | 9 | -6 | -6 | -6 | /
Cn1c(C(=O)N2CCN(c3cccc(C(F)(F)F)c3)CC2)cc2sccc21 | 6 | 0 | 2 | 0 | 27* | 3 | 24
CCc1ccc(OCC(O)CN2CCC(CN3C(=O)c4cccc5cccc(c45)C3=O)CC2)cc1 (centres undefined) | 1 | 5 | 7 | -1 | 29* | -3 | 29*
Cn1c(=O)cc(OCC(=O)N2CCN(c3cccc(C(F)(F)F)c3)CC2)c2ccccc21 | 0 | -1 | -3 | -5 | 33* | 3 | 62* | LYPLA2 ABPP=15
CN(CC(=O)O/N=C(\N)c1ccccn1)S(=O)(=O)c1ccc(Br)cc1 | 2 | -4 | 23 | -3 | 40* | 3 | 22
Cc1cc(C)n(Cc2ccc(C(=O)N/N=C/c3ccc(-c4ccc([N+](=O)[O-])cc4)o3)o2)n1 | -7 | 1 | 36* | 6 | 28* | 5 | 27*
O=C(O)c1ccc(Nc2cc(Cl)c3nonc3c2[N+](=O)[O-])cc1 | -1 | 4 | -41 | 6 | 4 | 1 | /
Cc1sc2ncnc(OCC(=O)c3ccc(S(=O)(=O)N4CCCC4)cc3)c2c1C | -9 | 6 | 2 | 3 | 28* | -8 | 15
CCOc1ccc(C(=O)C2CCN(C(=O)c3ccc([N+](=O)[O-])cc3)CC2)cc1 | -4 | 4 | 2 | 0 | 33* | 3 | 31*
COc1ccc(N2CCN(c3ncnc4c3nnn4Cc3ccccc3Cl)CC2)cc1 | 2 | -7 | 3 | 2 | 35* | 8 | 40*
COc1cccc2c(=O)c3c([nH]c12)OC(C)(C)C3 | 4 | -3 | 2 | 3 | -11 | 3 | /
O=C(C1CCN(S(=O)(=O)c2cccnc2)CC1)N1CCN(c2ccc(Cl)cc2)CC1 | 0 | 5 | 6 | 1 | 38* | 3 | 42*
Cc1ccc(C(=O)Nc2cccc(C(=O)NC3CCCCC3)c2)cc1 | 3 | 0 | 8 | -2 | 30* | -2 | 31*
CCn1ccnc1CN(C)C(=O)c1cc(COc2ccc(OC)c3ccccc23)on1 | 2 | 6 | 10 | 0 | 8 | 1 | /
CCCCCCCCN1[C@@H](CC(=O)OC)c2cc(C(F)(F)F)ccc2S1(=O)=O | 0 | -5 | 5 | 0 | 2 | -1 | /
CCn1c(SCC(=O)NC2CCCCC2)nnc1C(C)NC(=O)c1ccccc1F (centres undefined) | 4 | 0 | 2 | -5 | -3 | 0 | /
O=C(C1CCC(=O)N1Cc1ccccc1Cl)N1CCN(c2cccc(Cl)c2)CC1 (centres undefined) | -5 | 11 | 2 | 1 | 34* | 6 | 32*
Cc1ccc(N2C(=O)c3ccc(C(=O)N4CCN(Cc5ccccc5)CC4)cc3C2=O)cc1 | -1 | 2 | 6 | 1 | 33* | 2 | 27*
SMILES | PAD4 inh | PME-1 primary | GSTO1 inh | Fam108B counter | LYPLA2 counter | LYPLA1 counter | LYPLA2 confirm | others
Cc1ccc(CNS(=O)(=O)NCc2cccs2)cc1 | 4 | 1 | 16 | 4 | 4 | 0 | /
CCOC(=O)c1c(NC(=O)CN2CCOCC2)sc(C(=O)NC)c1C | 3 | 3 | 4 | 0 | 0 | -2 | /
O=C(CSc1ccc(Cl)cc1)N1CCN(c2ccc([N+](=O)[O-])cc2Cl)CC1 | 6 | -2 | -2 | -1 | 31* | 1 | 10
CC1=C(C(=O)OCc2ccccc2)C(c2cccc([N+](=O)[O-])c2)NC(=O)N1C (centres undefined) | -2 | 5 | -2 | 1 | -2 | -4 | /
Cn1c(=O)n(C)c2cc(N3CCOCC3)c(NC(=O)c3cccc(Cl)c3)cc21 | 0 | -1 | -3 | -4 | 4 | 3 | /
CCCNC(=O)c1ccc(N2CCC3(CC2)CC(c2ccccc2)=NO3)c([N+](=O)[O-])c1 | 5 | 5 | 1 | 0 | 28* | 1 | 25
CC(C(=O)Nc1sc2c(c1C(=O)NCC1CCCO1)CCC2)N1C(=O)c2ccccc2C1=O (centres undefined) | 3 | 1 | 2 | 2 | 2 | -6 | /
O=C(COc1ccc2ccccc2c1)NCC(=O)N/N=C/c1ccco1 | -3 | -3 | 0 | -1 | 30* | 0 | -4
CCOc1cc(CN2CCN(c3cccc(C(F)(F)F)c3)CC2)ccc1O | 2 | 2 | 0 | 1 | 28* | 4 | 29*
CCC(=O)Nc1cc(C(C)(C)C)ccc1C(C)=O | 3 | 0 | 4 | -2 | -5 | -3 | /
CN(C)c1ccc(N2C(=O)CSC2=S)cc1 | -37 | -25 | -65 | -9 | -26 | -19 | /
Cc1noc(C)c1S(=O)(=O)Nc1ccc(C(=O)N2CCN(c3cccc(Cl)c3)CC2)cc1 | -3 | 1 | -27 | 6 | 30* | 5 | 25
CCOC(=O)c1ccc(NC(=O)c2ccc3c(c2)C(=O)N(Cc2cccnc2)C3=O)cc1 | -1 | -12 | 13 | 3 | 41* | 3 | 47*
CCCCc1sc(-c2c(C#N)c(N)nc3c2CCCCC3)cc1[N+](=O)[O-] | -1 | 0 | 5 | -2 | 8 | 2 | /
Cc1ccc(NC2CCCN(C(=O)c3ccc(C)c(N4CCNC4=O)c3)C2)cc1C (centres undefined) | 1 | -3 | 3 | -3 | 7 | -1 | /
